We go through 19 molecules from PubChem BioAssay AID493168 (National Center for Advancing Translational Sciences (NCATS), 2011).

Inconclusive results are not listed. A call without a number means that no potency is given here. The source made the active and inactive calls. Calls follow the shape of the dose curve; as a rule, active = well fitted inhibition curve with a large enough effect; inconclusive = small, poorly fitted or top-dose-only effect, or effect the other way; inactive = flat fitted curve, though single readings scatter.
Potency is read from the fitted curve at half-maximal effect.

Chain of Ubiquitin carboxyl-terminal hydrolase 2 (Homo sapiens) (O75604 whole entry, looked up): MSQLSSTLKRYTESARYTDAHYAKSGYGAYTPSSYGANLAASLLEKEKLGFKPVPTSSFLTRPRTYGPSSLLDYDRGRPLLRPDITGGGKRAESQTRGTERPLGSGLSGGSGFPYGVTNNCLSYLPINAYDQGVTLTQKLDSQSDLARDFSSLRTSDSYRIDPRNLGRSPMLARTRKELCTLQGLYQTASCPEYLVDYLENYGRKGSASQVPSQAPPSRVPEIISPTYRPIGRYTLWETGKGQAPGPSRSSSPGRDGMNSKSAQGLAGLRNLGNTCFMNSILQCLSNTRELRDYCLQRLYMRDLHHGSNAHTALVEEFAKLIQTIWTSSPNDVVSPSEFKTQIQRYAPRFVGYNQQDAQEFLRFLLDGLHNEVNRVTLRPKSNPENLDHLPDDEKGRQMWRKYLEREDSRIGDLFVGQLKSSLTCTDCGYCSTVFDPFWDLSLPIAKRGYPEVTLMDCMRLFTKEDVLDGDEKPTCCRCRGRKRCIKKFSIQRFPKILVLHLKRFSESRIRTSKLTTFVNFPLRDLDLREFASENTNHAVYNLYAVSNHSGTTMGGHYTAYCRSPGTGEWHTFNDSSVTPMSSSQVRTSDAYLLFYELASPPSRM

This assay deals with Ubiquitin carboxyl-terminal hydrolase 2 (Homo sapiens) (UniProt O75604). Kind of assay: Confirmation Assay for Inhibitors of Ubiquitin-specific Protease USP2a Using CHOP2 as the Reporter. Also: nearly all actives have a fitted effect of over 55% in size. The conditions noted are these: USP2 core, Ub-CHOP2 coupled reporter fluorescence; series mostly up to 38.3 µM. The method, boiled down:
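Ub-CHOP2 cleavage coupled to reporter activation was read by fluorescence after 60 min at RT, with 25 nM final Ub-CHOP2 and substrate. Enzyme (10 nM final USP2 core) first sat 30 min with compound; data were normalized to NEM and fitted to concentration-response curves.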
`COc1ccc(C(=O)OCC(=O)c2c[nH]c3ccccc23)c(OC)c1`: the Potency result is “inactive”.
With `Cc1ccc(S(=O)(=O)Nc2ccc(N3CCOCC3)cc2)cc1`, the Potency result was “inactive”.
The result for `COC(=O)CCC(=O)Nc1sc2c(c1C#N)CCCC2` reads “inactive”; that for `CCCC(c1nnnn1Cc1ccc(OC)cc1)N1CCC(C(N)=O)CC1` (centres undefined), “inactive”.
As to `Cn1nnnc1Sc1ncnc2scc(-c3ccc4c(c3)OCO4)c12`, the Potency result is “inactive”.
Turning to `CC1CCCCC1NC(=O)CSCC(=O)O` (centres undefined), the Potency result is “inactive”.
With `CCN(CC)CCNc1nc(-c2ccccc2)c2c(c1C#N)CC(C)(C)OC2`, the Potency result was “inactive”.
As to `CN(C)CCCN1C(=O)C(=O)/C(=C(/O)c2ccncc2)C1c1cccnc1` (centres undefined), the Potency result was “inactive”.
Consider `O=C(Cc1ccc(S(=O)(=O)N2CCOCC2)s1)Nc1nc2c(s1)CCCC2`, for which the Potency was 14.7 µM (active).
For the molecule `O=c1oc2c(CN3CCCCC3)c(O)ccc2c2c1CCCCC2`, the Potency entry is “inactive”.
As for `Nc1cc(N)nc(SCC(=O)N2CCCCC2)n1`, the Potency result was “inactive”.
Regarding `Cc1cccc(NC(=O)NCc2ccc3c(c2)cc(C)n3C)c1`, the Potency result is “inactive”.
In the case of `O=C(OCC(=O)N1CCCCC1)c1cc2ccccc2cc1O`, the Potency entry is “inactive”.
On to `CCOC(=O)c1c(-c2ccc(C)o2)csc1NC(=O)COC(=O)c1ccc(NC(N)=O)cc1`, for which the Potency entry is “inactive”.
To `CC(C)(C)NC(=O)CSc1nc(O)cc(=O)n1-c1ccccc1F` belongs “inactive”; to `O=C(COC(=O)c1ccc(F)c(S(=O)(=O)N2CCOCC2)c1)c1ccccc1`, “inactive”; to `C=CCn1c(N)c(C(=O)NCc2cccnc2)sc1=S`, “inactive”.
In the case of `CCOC(=O)c1c(C)c(C(=O)O)n(C)c1C`, the Potency result was “inactive”.
Turning to `O=C(CCNc1cccc(Cl)c1)c1ccco1`, the Potency entry was “inactive”.
